AMA1 RON2 block – AMA1-RON2 (P. falciparum) interaction inhibition. Potency, µM (titrated, usually from 58.2 µM), hits mostly inhibitors. AlphaScreen AMA1-biotinylated RON2 peptide binding. AID 720542. hit rate 0.2% among 360,000; also: nearly all actives have a fitted effect of over 45% in size
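AMA1 (3D7) with his tag at 25 nM final met compounds first, then biotinylated RON2 peptide at 25 nM; detection used donor plus acceptor beads, 10 µg/mL apiece, read by AlphaScreen after 30 min at room temperature.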
Pf growth 48h – P. falciparum growth inhibition at 48 hours (one generation) | Potency, µM (highest dose often 28.7 µM), most hits filed as inhibitors | P. falciparum luciferase growth in erythrocytes, 48 h | hit rate 5.9% among 310,000
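Cell-based growth assay: transgenic P. falciparum expressing firefly luciferase, cultured in red cells within RPMI 1640 containing 0.5% w/v Albumax, 24 mM bicarbonate and gentamycin. A drop in luciferase activity indicates inhibition.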
Shiga inhibitor – inhibitors of Shiga toxin in Vero cells. Vero cells, Shiga toxin protein synthesis inhibition reporter. inhibition, % at 38.7 µM. hit rate 9.2% among 290,000. AID 2315; in the data active = inhibition mostly above about 28%, no sharp cut-off; inactive = mostly below about 43%
SARS PLP yeast – SARS-CoV PLP inhibition in yeast; Potency, µM (doses to about 32.9 µM), usual class: activators; S. cerevisiae expressing SARS-CoV PLpro, growth rescue; hit rate 0.19% among 330,000; calls by dose curve; also: nearly all actives have a fitted effect of over 55% in size
Pf growth 96h – P. falciparum growth inhibition at 96 hour, primary screen for plastid delayed-death inhibitors; P. falciparum luciferase reporter growth, 96 h; Potency, µM (doses to about 28.7 µM), most hits filed as inhibitors; hit rate 6.9% among 320,000
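Plates of compound plus infected erythrocytes (2% hematocrit, 0.05% parasitemia final) incubate 96 hours, 37 C, 5% CO2. Detection reagent added; reduced luminescence from the parasites' luciferase reporter flags inhibition.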
CHX counter – counter-screen hit for Shiga toxin inhibitors, cycloheximide | AID 2314 | max response, % | cell reporter, cycloheximide protein synthesis inhibition counterscreen | hit rate 12% among 300,000; in the data active = max response mostly above about 13%, no sharp cut-off; inactive = mostly below about 14%; also: read at 38.3 µM for the half of the compounds with a filed dose
Each line names hits and unclear results; the compound was inactive in the other large screens. Hits are enriched below; roughly 19% of the tested compounds scored in any of these assays. Unless noted, calls follow the shape of the dose curve; as a rule, active = well fitted curve in the direction sought with a large enough effect; inconclusive = small, poorly fitted or top-dose-only effect, or another doubt; inactive = no such curve, though single readings can be large; an effect the other way counts as inactive or inconclusive.

CCOc1ccccc1NC(=O)NC(=O)N(C)S(=O)(=O)c1ccc(C)cc1	none
COC(=O)[C@@H](NC(=O)N1CCN(c2cccc(C(F)(F)F)c2)CC1)C(C)C	Pf growth 48h inconclusive, Pf growth 96h inconclusive
Cc1cccc(C(=O)OCN2C(=O)c3ccccc3C2=O)c1[N+](=O)[O-]	SARS PLP yeast inconclusive
COc1cccc(C(=O)NCC(C)(C)SCc2ccc(F)cc2)c1	none
COc1cc(CNc2ncn[nH]2)ccc1OCc1cccc(C)c1	Shiga inhibitor 70, CHX counter 48
O=C1CC(C(=O)N2CCN(c3ccccn3)CC2)CN1Cc1ccccc1Cl (stereo not given)	Pf growth 48h inconclusive (no result: Shiga inhibitor, CHX counter)
CCC(C)[C@H]1CN=C(N)N1CCc1cc(C(F)(F)F)cc(C(F)(F)F)c1 (stereo not given in full)	Pf growth 48h 4.65µM, Pf growth 96h 2.08µM
O=C(Cn1cnc2ccccc21)c1ccccc1	Pf growth 96h inconclusive
Cc1ccc(Cl)cc1N1CCN(S(=O)(=O)c2ccc3c(c2)CC(=O)N3C)CC1	Pf growth 48h inconclusive
N#C/C(=C\c1ccc(OC(F)F)cc1)C(=O)N1CCCCC1	Shiga inhibitor 46, CHX counter 27
CCOC(=S)SCC(=O)Nc1nc(-c2ccc(Br)cc2)cs1	Pf growth 96h 3.3µM
Cc1ccc2oc(C(=O)NCCC3CCCCO3)c(C)c2c1 (stereo not given)	Shiga inhibitor 63.0, Pf growth 96h inconclusive, CHX counter 26.4
CC(C)=CCN1CCN(CCC2=C(C)CCCC2(C)C)CC1CCO (stereo not given)	Pf growth 48h 13µM
CCOC(=O)c1sc(SCC(=O)Nc2ccc(N(C)C)cc2)nc1N	Pf growth 96h inconclusive
CCc1ccc(NC(=O)C2(C)Cc3ccccc3C(=O)O2)cc1 (stereo not given)	Shiga inhibitor 41.2, Pf growth 96h inconclusive, CHX counter 25.7
CCOc1ccc(CCNC(=O)c2ccc3c(c2)NC(=O)C2CCCN32)cc1OCC (stereo not given)	Pf growth 48h 5.22µM, Pf growth 96h 9.28µM (no result: AMA1 RON2 block)
O=S(=O)(c1ccc2c(c1)OCCO2)C1CCN(S(=O)(=O)c2c(F)cccc2F)CC1	none (no result: AMA1 RON2 block, Pf growth 48h, SARS PLP yeast, Pf growth 96h)
Cc1csc(NC(=O)c2sccc2C)n1	Shiga inhibitor 90.9, CHX counter 59.4
CC1CCN(C(=O)c2cc(-c3ccc(Cl)c(Cl)c3)on2)CC1	Pf growth 96h inconclusive
CC1(c2ccc3ccccc3c2)NC(=O)N(CC(=O)N2CCCC(C(F)(F)F)C2)C1=O (stereo not given)	Pf growth 96h inconclusive (no result: Shiga inhibitor, CHX counter)
COc1cccc(C(=O)NCCSc2ccc(F)cc2)c1	Shiga inhibitor 57, CHX counter 39
CCc1ccc(OCC(=O)Nc2nnc(C3CCCC3)s2)cc1	none
COc1ccc(C(=O)OCCCN(C)C)cc1OC	CHX counter 45
CS(=O)(=O)N(CC(=O)Nc1ccc2c(c1)OCCO2)c1ccc2c(c1)OCO2	CHX counter 10.3 (no result: Pf growth 96h)
Cc1cc(N2CCN(C3CCCCC3)CC2)nc2cccc(O)c12	Pf growth 48h 2.9µM, Pf growth 96h inconclusive
CC(Sc1nc2ccccc2n1C)C(=O)NC(c1ccccc1)c1ccccc1 (stereo not given)	Pf growth 48h 9.28µM, Pf growth 96h 5.86µM
Cc1ccc(-c2cc(C(=O)NC3=NCCS3)c3cc(Br)ccc3n2)o1	Pf growth 48h 9.28µM (no result: AMA1 RON2 block)
CCOc1cc(CNCCc2ccc(S(N)(=O)=O)cc2)ccc1OCC(=O)NC(C)(C)C	none (no result: SARS PLP yeast)
COc1ccc(NC(=S)Nc2ccc(N(C)C(C)=O)cc2)cc1	none
COc1ccccc1/C=N/n1nnnc1N	none
Cc1ccccc1NC(=O)Nc1nc(C(N)Cc2ccccc2)cs1 (stereo not given)	none (no result: Pf growth 48h, Shiga inhibitor, SARS PLP yeast, Pf growth 96h, CHX counter)
O=C(Nc1ccc(OCc2ccccc2)cc1)Nc1nnc([C@H]2C[C@H](O)[C@@H](CO)O2)s1	none (no result: Pf growth 48h, Shiga inhibitor, SARS PLP yeast, Pf growth 96h, CHX counter)
COc1ccc(S(=O)(=O)N2CCCOC2CNC(=O)C(=O)NCc2ccccc2C)cc1 (stereo not given)	none (no result: Pf growth 48h, Shiga inhibitor, SARS PLP yeast, Pf growth 96h, CHX counter)
COc1cc(-c2nc3cnccn3c2Nc2ccc(C(C)C)cc2)ccc1O	Pf growth 48h inconclusive, Shiga inhibitor 73, CHX counter 29 (no result: Pf growth 96h)
COc1ccccc1CCNC(=O)NC1CCCCC1	CHX counter 18
Cc1sc(NC(=O)c2cccnc2)nc1-c1ccccc1	Pf growth 48h inconclusive, Pf growth 96h inconclusive
Cc1cc(C)n(C(N)=NC(=O)c2ccc([N+](=O)[O-])cc2)n1	Shiga inhibitor 40, CHX counter 28
CC(C)(C)c1ccc(C(=O)Nn2cnnc2)cc1	none
COc1ccccc1-c1sc2ccccc2c1-c1ccc2c(c1)OCO2	Pf growth 48h 4.7µM, Pf growth 96h 5.2µM
O=C(N/N=C/c1ccccc1)C(=O)N/N=C/c1ccccc1	none
CCOc1ccc2nc(NC(=O)CN3CCN(C)CC3)sc2c1	Pf growth 96h inconclusive, CHX counter 26.8
CCc1ccc(-c2cn3nc(C)c(C)nc3n2)cc1	none
COc1ccc(OC)c(NC(=O)COC(=O)C2CCCCC2)c1	none (no result: Pf growth 48h, Shiga inhibitor, Pf growth 96h, CHX counter)
O=C(c1cc(-c2ccc3c(c2)OCO3)on1)N1CCN(c2ccc(F)cc2)CC1	none
Fc1ccccc1-c1nnc2ccc3ccccc3n12	Pf growth 96h inconclusive (no result: Shiga inhibitor)
CCSC1=N/C(=C\c2ccc(C(=O)O)cc2)C(=O)S1	Pf growth 96h 13µM (no result: Pf growth 48h)
CC(Nc1ccc(Cl)cc1)c1cc(Cl)ccc1O (stereo not given)	Pf growth 48h 9.3µM
CC(C)n1c(NCCO)nc2ccccc21	Pf growth 96h inconclusive
O=S(=O)(Nc1cccc2ccccc12)c1ccc2ccccc2c1	none (no result: AMA1 RON2 block, Pf growth 48h, SARS PLP yeast, Pf growth 96h)
Cc1ccc(-c2cc(-c3ccccc3)nc(Cl)n2)cc1	Shiga inhibitor 128, CHX counter 46
COC(=O)c1cccc(C23CC4(C2)[C@H](CN(Cc2ccc(-c5ccccc5)cc2)[C@@H]4c2ccccc2)C3c2ccc(C(F)(F)F)cc2)c1 (stereo not given in full)	Pf growth 48h inconclusive, Pf growth 96h inconclusive
CCOc1ccc(CCNC(=O)c2ccc(N3CCCC3=O)cc2)cc1OCC	Pf growth 96h inconclusive (no result: SARS PLP yeast)
O=C(Nc1ccc(-c2ccccc2)cc1)c1ccco1	Pf growth 96h 4.65µM
COc1cc(NC(=O)c2ccccc2Cl)ccc1NC(=O)c1ccco1	CHX counter 41
CC(C)CCNC(=O)CN1C(=O)CN=C(c2ccccc2)c2ccccc21	Pf growth 48h inconclusive, Pf growth 96h inconclusive
CC(C)(C)c1cc(CCC(=O)NCc2ccccn2)cc(C(C)(C)C)c1O	Pf growth 48h inconclusive, Pf growth 96h 12µM
CC(C)C(=O)N1CCN(c2ccc([N+](=O)[O-])c(NC(C)c3ccccc3)c2)CC1 (stereo not given)	Pf growth 48h 9.28µM
S=C(NCC1CCCO1)Nc1cccc2ccccc12 (stereo not given)	Pf growth 96h 1.04µM
O=C(N/N=C/c1cn(-c2cccs2)nc1-c1ccccc1)c1ccccc1Cl	Shiga inhibitor 102, CHX counter 21
COc1ccc(S(=O)(=O)N2CCN(C(=O)/C=C/c3ccco3)CC2)cc1	Pf growth 48h inconclusive (no result: Shiga inhibitor, CHX counter)
